Results taken from PubChem BioAssay AID1508600 (Functional Genomics Laboratory (NCATS/FGL), 2020).
Out of some 53,000 sequences screened, about 3,700 (7%) were called active.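 How the source made its calls: active means gene knockdowns whose robust z-score for IL-1 alpha signal is at least 2 or at most -2, so actives lie on both sides; inactive means the rest.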 Many of the other results were omitted from the sample, so actives are more common in it than they were.

Assay: Components of the Cytosolic LPS Sensing Pathway: Gene Identification via Genome-wide siRNA Screen;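 further: robust z of the log signal after scaling to non-targeting control siRNA wells of the plate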
Conditions: RAW264.7 macrophages, IL-1a HTRF, actives lie on both sides, screened at 100 nM (by protocol), cells primed 5 h with Pam3CSK4 first
Outline: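 Supernatant IL-1a by HTRF from RAW264.7 cells primed with Pam3CSK4 (5 hours) and transfected with LipidA (24 hour) after 48h siRNA knockdown at 100 nM; cell viability checked with CellTiter-Glo.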

| Sequence | z-score |
| --- | --- |
| GGGAUUAAUAUCAUACCGATT against Slc30a5 | -1.33 (inactive) |
| GGAACUUAUAUCUGCGCCATT against Gprin3 | 0.868 (inactive) |
| CCACAUACAUUUCACAGGGTT against Kdf1 | -0.806 (inactive) |
| GGACACAUGGUGUUGACCATT against Parp12 | 0.0379 (inactive) |
| GGAUUCAAGUUCUCACCGATT against Serpina6 | -0.462 (inactive) |
| GGCUAUGGCUUUUGUAUGUTT against Arpin | -0.0747 (inactive) |
| GCUAGAAUUCAUGUUUCGUTT against Dgkg | 0.487 (inactive) |
| GCUCUACAUGAAAACACUGTT against Gpat4 | -0.28 (inactive) |
| GGCUAAAUAUGUGAUUAGUTT against Maob | -0.311 (inactive) |
| GGUGCAUUAUAAGAAUCGCTT against Fhl1 | 0.144 (inactive) |
| GGCAUAACCAAAAGAAAGUTT against 4933427E11Rik | 0.648 (inactive) |
| CCGCUCACUUCUUGAAUAUTT against Rnf125 | 0.388 (inactive) |
| GGAUGUGCAAGGAAUCUCATT against Spint1 | 0.741 (inactive) |
| GCCACUCUUAGUGCUAACUTT against Tctn3 | -1.25 (inactive) |
| CCCUACAGUACUAAUCAAATT against Ptgs2 | 0.6 (inactive) |
| GGACUGUCAUCUUCCUCAGTT against Ston2 | -2.97 (active) |
| GCCUGGUUAAGGCAUGAUATT against Gm4884 | 2.63 (active) |
| GGUCGUUUCUAUGAUUGGCTT against Olfr589 | 0.568 (inactive) |
| CGAAGUCUGAAACACAUGUTT against A730018C14Rik | 4.13 (active) |
| GGGAAAAAGAGCUUUUAGCTT against Helt | -0.552 (inactive) |
| GGAAAUCAGAGAGAAGAUGTT against Nubp1 | -1.53 (inactive) |
| GGCCAGUGGGAAGUGAAGATT against Sec13 | 0.124 (inactive) |

| Sequence | z-score |
| --- | --- |
| GGGAAAGAUAAAUGUUUCCTT against Gucy1b1 | 1.89 (inactive) |
| GCCACCUCCUACCAAAUGUTT against Sprr4 | -1 (inactive) |
| CCCAUGACUAUCCAAACAATT against Kcnmb2 | -1.52 (inactive) |
| GCGAUUGAGCAGUGAAUAATT against Fam216b | 1.06 (inactive) |
| GCUUUGUUGCCCUACUACCTT against Pacrg | -2.26 (active) |
| GGUGAUUGACAGAUUCUGATT against Nr4a1 | -0.613 (inactive) |
| CCAGCAAUGUACCAGUUCATT against Micos13 | -2.02 (active) |
| CCUAGGUGUCGUACACAAATT against Galns | 2.45 (active) |
| GCCCAAGCAGUUCAUUCAUTT against Epc2 | 0.665 (inactive) |
| GGGAAGGCUGAAUGACUGCTT against Vamp5 | 0.257 (inactive) |
| GCUACGCAAUAAGACCACATT against Lamc3 | 2.25 (active) |
| GGCUAAAGAAUAAAGAUCCTT against Cadm2 | 1.66 (inactive) |
| GCCUUAUUACUGACCUUUUTT against Smarcd2 | 1.77 (inactive) |
| GGCUGAAGAACUCCUACAATT against Dennd1c | 2.17 (active) |
| GCAGUACAUAGGACAAUACTT against Ccdc97 | 0.0835 (inactive) |
| GGUGUUUGCCUCAGAAAUCTT against Cdk17 | -0.676 (inactive) |
| GGCUGGUAAUUCACUUAAUTT against Kcnk2 | -2.54 (active) |
| CCUAGAGCCGUGUGCAUACTT against Plp2 | 0.891 (inactive) |
| GGUUACCCAACUUGAAGGATT against Parp16 | 1.37 (inactive) |
| CCACCAUCAUGAGAGAGGATT against Olfr350 | 0.00462 (inactive) |
| GGGAUUCAGACAUGUGCUGTT against 4930503E14Rik | -0.658 (inactive) |
| GCCCGCAUUCUUAUUCGAUTT against Tmem64 | -1.13 (inactive) |

| Sequence | z-score |
| --- | --- |
| CCGAAAAUGUGGUAAAGUATT against Smg1 | 0.948 (inactive) |
| GGAUCUGUGAGUUUGUAGCTT against D930030D11Rik | 0.585 (inactive) |
| GGGACAAUACCAAUUUCUCTT against Car15 | -0.209 (inactive) |
| GGGCCAUGGAUAAGAAAAATT against Psmc5 | -2.61 (active) |
| GCUACACAUGGGAACUAACTT against 4631405J19Rik | 1.51 (inactive) |
| GGGUACAAGCUUAUCAAUATT against Trpm6 | 4.91 (active) |
| GGCGAAUUGAAGGAGACCATT against Tmod3 | 2.54 (active) |
| GGCCAACAAUAUAAAAGACTT against Pus3 | -0.641 (inactive) |
| CCGGUUACAAACUCAACUGTT against Syne3 | -0.285 (inactive) |
| GCAAAAAAUCACUUCGAGUTT against Mgat4a | -0.377 (inactive) |
| GGAAAUUACUUUGAUACUCTT against Rfx3 | 1.5 (inactive) |
| GGGAAUGAGUCAGCUCUUUTT against Cd163 | -0.667 (inactive) |
| GCAGAAUAUUAACCAGUGUTT against Ptp4a2 | 1.15 (inactive) |
| GCAUUGACAAGAUAUCUAATT against Abhd17c | 1.74 (inactive) |
| CCUUGUAGCUCUGAGGAUATT against Teddm3 | -0.529 (inactive) |
| GGCAGCGAAAGUUUUCAAGTT against Pcdhga12 | 0.721 (inactive) |
| GGCUAAGGAAUGUCAAUAATT against Dnajc5g | 0.0787 (inactive) |
| GCUAUCCCUUUAUGUAACATT against Prl7b1 | -0.224 (inactive) |
| CCCAUUUCACUUCAGUUUGTT against Osbp2 | -0.253 (inactive) |
| GCCUGUUAAUAUGCUGUAATT against Gpr83 | -0.0705 (inactive) |
| GCCACUGAUGUAAGGCUCATT against Lurap1l | 0.871 (inactive) |
| GGAAAGAUUUCGAACAAUCTT against Rab1a | 1.66 (inactive) |

| Sequence | z-score |
| --- | --- |
| GCUUUAGGAAAUUUUGUGUTT against Ska3 | -1.05 (inactive) |
| GGGCUUUCACACAAUCCCUTT against Kcns1 | -0.362 (inactive) |
| GCCAAGCAUAAUCUAAUGATT against Prpf4b | 0.851 (inactive) |
| GCCACUUCCGGUCAACUAUTT against Cog1 | 0.801 (inactive) |
| GGUGUCUUUGCUCUUAAUUTT against Sike1 | 0.277 (inactive) |
| GGAAGAUAUUGCUGUUGGATT against Mbd4 | 0.823 (inactive) |
| GGACAUCAAAGAAAAGUCATT against Gpr171 | 0.955 (inactive) |
| GCAUGUAUAACAGACCCAUTT against Tex47 | 0.928 (inactive) |
| CGGCUCGUACACAUGUGAATT against Creld2 | 0.199 (inactive) |
| GGCCAUCCGCAUUUUUUCCTT against Mex3b | -0.34 (inactive) |
| GCAAGAAGCCUGCCAAUAUTT against Etd | 2.05 (active) |
| CCAAAGGUAUGCAGUAUGATT against Cdh4 | 0.131 (inactive) |
| GGAUCCUGGUCCAAACUUUTT against Atraid | -1.52 (inactive) |
| GGUCUCAGACAAAGAUGAATT against Trmt10c | -0.239 (inactive) |
| GCUGAUAAACCACUUGUGATT against Olfr1287 | -0.804 (inactive) |
| GCAAGUUGUCAAAUCUAAATT against Tspan13 | 1.42 (inactive) |
| GGUUGUGAGUCAGUCUAGUTT against Tia1 | -1.55 (inactive) |
| CCCUAAGAGAGCCUAAAACTT against Serpina3c | -1.12 (inactive) |
| GCAUUAUGUCAGUAGCUCATT against Snrpb | -3.47 (active) |
| GGAGCAGACUUUAAAAUGATT against Stau1 | -0.626 (inactive) |
| GCUACAGAUUAGGGACAUATT against Pcdhb2 | 4.53 (active) |
| CCAAAUAUCCGGCCAUGACTT against Lgals6 | -0.877 (inactive) |

| Sequence | z-score |
| --- | --- |
| GGCCCAUAAUUAAAUGUUUTT against Stac2 | 0.438 (inactive) |
| GGAGGUUGAGGCUUCUAAGTT against Pacsin3 | 1.2 (inactive) |
| GGCCUGAACUUUUUAUUGATT against Olfr533 | -2.19 (active) |
| GGUUUUGUACUUUCAUAGATT against Fam111a | 0.523 (inactive) |
| CCAGAUUCGAAUAUCUAAGTT against Mrps30 | 0.935 (inactive) |
| GGUGGUCCAGACCAAGUACTT against Pfdn5 | -1.02 (inactive) |
| CCUCCCAGUACACUUGAAATT against Cox7a1 | 0.0752 (inactive) |
| GGCAAUAACAUUCGGUAUUTT against Snrpd1 | -2.29 (active) |
| CCACACCAGAGGUCUUUGATT against Pde4dip | -1.74 (inactive) |
| CCAUUCCCGCAUCCAUGUGTT against Zfp672 | -2.23 (active) |
| GGGAGAGUGGAUCAUCAAUTT against P2ry10 | -0.0942 (inactive) |
| GGUCAUUCUUAAUUGUUCATT against Kpna6 | 0.939 (inactive) |
| CGAGCCAUACCUUCAACUGTT against Ncoa2 | -0.815 (inactive) |
| GGCAAGGAUUUUUCUACCUTT against Tslp | -0.555 (inactive) |
| CGGUGCGAUCUCUCAAAGUTT against Cryba4 | 2.97 (active) |
| GGUCCAGCAUUUGAAAUUATT against Moap1 | 0.291 (inactive) |
| GGAGCUGUCAUUUAAGAAATT against Sorbs2 | 2.42 (active) |
| GAUGCCUUUUAUGGGUGCATT against Olfr61 | 0.0552 (inactive) |
| GGUGCUAAAGGACAUAGGUTT against Tmem177 | 3.27 (active) |
| CGCAGGACUAUAAACUGAATT against Ptdss2 | 0.954 (inactive) |
